The values below come from the supplement of paper PMC10849652.

Targets with a hit are over-represented here; the source holds about 7,900 in all. About 0.6% of all pairs of compound and target were hits. Values without a mark were called inactive.

Sequence of UniProt P24863 (P24863 whole entry, looked up): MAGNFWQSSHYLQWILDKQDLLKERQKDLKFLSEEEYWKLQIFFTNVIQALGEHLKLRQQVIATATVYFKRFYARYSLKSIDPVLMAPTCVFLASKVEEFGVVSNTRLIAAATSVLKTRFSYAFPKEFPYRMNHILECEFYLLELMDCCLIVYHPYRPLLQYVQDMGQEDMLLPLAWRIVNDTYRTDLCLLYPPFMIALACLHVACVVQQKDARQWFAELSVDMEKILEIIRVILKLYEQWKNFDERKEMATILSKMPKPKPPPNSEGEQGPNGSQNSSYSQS
Sequence of UniProt Q86X95 (Q86X95 whole entry, looked up): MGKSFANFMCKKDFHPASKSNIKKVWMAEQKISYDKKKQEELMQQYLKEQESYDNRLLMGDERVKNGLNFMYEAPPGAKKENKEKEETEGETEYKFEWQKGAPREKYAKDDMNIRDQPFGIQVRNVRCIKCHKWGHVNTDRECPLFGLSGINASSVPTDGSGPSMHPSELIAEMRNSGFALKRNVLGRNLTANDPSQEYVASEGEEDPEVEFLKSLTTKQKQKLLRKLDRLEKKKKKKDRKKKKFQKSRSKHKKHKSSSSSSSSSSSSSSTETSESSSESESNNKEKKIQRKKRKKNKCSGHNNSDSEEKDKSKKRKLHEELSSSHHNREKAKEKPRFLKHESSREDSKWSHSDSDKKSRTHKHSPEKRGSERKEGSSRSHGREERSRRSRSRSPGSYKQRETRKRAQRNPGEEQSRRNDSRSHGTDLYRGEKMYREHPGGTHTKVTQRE
Sequence of UniProt O75208 (O75208 whole entry, looked up): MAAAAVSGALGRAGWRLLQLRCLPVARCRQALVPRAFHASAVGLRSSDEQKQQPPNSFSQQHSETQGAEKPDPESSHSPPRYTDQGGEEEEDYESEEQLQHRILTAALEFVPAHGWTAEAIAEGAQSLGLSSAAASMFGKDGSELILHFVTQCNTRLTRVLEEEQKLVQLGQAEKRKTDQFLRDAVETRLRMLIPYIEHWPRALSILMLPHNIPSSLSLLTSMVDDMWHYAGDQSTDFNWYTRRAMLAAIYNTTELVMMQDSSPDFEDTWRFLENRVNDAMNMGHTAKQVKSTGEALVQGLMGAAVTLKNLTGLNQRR
Sequence of UniProt P51790 (P51790 whole entry, looked up): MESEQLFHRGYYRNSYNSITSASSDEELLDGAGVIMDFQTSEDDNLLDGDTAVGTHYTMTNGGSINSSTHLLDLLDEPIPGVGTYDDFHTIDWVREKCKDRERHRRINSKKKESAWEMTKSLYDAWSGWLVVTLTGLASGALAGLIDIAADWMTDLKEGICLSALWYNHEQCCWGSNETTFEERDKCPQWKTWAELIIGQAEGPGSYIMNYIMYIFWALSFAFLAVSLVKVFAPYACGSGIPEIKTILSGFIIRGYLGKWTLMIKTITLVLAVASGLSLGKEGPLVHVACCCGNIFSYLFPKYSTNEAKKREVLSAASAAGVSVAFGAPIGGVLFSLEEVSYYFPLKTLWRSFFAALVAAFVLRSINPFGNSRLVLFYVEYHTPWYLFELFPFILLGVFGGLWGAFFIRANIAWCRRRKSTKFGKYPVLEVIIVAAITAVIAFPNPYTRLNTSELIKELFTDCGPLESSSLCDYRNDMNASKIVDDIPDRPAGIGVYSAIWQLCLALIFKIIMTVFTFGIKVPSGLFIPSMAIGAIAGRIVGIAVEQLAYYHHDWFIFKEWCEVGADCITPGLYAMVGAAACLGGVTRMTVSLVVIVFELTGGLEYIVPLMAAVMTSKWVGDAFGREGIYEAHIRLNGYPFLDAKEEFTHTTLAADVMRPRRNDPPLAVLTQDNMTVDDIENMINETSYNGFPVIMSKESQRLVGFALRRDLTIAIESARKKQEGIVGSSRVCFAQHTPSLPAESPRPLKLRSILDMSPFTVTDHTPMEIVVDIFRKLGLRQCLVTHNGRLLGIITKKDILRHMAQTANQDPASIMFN
Sequence of UniProt Q8IWV2 (Q8IWV2 whole entry, looked up): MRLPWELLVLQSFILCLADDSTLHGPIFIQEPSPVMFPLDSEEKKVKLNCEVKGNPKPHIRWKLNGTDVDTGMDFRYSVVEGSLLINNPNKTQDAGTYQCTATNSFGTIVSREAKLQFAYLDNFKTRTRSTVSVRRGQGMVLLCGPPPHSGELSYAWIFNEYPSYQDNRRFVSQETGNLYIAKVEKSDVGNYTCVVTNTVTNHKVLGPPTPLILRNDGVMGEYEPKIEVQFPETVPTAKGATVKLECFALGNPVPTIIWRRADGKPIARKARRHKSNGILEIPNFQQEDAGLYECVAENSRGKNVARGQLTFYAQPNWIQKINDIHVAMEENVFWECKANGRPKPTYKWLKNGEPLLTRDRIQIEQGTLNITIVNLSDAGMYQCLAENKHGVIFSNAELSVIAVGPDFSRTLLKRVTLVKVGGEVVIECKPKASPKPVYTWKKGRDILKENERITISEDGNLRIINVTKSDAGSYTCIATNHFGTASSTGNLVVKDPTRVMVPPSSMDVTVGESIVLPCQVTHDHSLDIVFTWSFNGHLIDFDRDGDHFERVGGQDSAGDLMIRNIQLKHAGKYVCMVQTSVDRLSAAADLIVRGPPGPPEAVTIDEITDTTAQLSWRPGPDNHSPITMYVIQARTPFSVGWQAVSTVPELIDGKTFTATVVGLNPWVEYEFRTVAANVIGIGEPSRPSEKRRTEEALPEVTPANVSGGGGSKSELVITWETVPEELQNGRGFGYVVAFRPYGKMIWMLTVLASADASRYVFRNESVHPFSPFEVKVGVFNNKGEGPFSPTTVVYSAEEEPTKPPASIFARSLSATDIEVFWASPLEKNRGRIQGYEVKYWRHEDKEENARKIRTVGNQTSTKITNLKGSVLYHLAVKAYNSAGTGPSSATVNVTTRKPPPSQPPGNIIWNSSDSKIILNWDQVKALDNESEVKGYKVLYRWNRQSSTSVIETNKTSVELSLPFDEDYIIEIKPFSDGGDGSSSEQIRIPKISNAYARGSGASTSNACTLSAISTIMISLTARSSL
Sequence of UniProt Q8NHZ8 (Q8NHZ8 whole entry, looked up): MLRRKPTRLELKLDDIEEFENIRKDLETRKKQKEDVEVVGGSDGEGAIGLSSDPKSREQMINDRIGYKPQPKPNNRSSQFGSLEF
Sequence of UniProt P42575 (P42575 whole entry, looked up): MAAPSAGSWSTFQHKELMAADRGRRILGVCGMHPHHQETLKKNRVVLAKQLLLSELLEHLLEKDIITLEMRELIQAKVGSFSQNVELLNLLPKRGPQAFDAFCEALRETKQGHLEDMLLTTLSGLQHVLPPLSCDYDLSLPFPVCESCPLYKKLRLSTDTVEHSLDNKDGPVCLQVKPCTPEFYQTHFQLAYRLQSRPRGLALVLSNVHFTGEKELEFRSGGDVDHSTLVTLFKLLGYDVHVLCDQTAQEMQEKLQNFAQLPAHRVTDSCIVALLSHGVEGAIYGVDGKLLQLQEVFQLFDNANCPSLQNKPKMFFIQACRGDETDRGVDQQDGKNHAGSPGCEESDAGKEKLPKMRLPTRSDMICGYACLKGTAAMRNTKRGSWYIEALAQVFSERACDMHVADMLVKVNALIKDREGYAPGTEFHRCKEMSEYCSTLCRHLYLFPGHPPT
Sequence of UniProt P30305 (P30305 whole entry, looked up): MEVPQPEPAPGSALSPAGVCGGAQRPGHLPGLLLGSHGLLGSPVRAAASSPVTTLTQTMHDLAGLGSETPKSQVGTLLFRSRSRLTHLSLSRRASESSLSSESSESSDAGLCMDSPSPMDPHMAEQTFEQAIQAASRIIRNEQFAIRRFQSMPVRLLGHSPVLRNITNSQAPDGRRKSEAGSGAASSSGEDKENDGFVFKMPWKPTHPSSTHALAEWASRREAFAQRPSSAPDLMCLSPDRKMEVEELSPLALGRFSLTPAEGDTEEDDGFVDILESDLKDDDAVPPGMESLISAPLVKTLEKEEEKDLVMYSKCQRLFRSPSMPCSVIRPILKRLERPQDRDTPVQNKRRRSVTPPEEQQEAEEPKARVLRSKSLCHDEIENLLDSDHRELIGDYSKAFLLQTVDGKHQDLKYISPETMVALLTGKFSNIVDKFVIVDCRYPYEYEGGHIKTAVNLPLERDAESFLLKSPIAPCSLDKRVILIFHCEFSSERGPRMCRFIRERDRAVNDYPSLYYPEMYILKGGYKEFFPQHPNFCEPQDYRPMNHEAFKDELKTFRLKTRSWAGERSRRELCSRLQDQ
Sequence of UniProt P49336 (P49336 whole entry, looked up): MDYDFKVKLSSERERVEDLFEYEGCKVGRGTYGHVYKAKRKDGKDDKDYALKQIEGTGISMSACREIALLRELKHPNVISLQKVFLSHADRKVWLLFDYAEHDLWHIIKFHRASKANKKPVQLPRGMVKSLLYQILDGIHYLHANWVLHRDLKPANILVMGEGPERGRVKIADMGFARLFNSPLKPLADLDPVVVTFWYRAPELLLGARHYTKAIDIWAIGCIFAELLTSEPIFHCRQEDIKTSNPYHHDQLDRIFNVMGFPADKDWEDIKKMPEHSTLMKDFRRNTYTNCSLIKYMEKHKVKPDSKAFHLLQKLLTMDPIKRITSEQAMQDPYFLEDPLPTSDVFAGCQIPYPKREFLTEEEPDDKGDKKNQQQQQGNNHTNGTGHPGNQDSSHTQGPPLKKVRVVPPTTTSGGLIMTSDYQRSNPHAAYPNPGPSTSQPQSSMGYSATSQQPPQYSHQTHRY
Sequence of UniProt P14854 (P14854 whole entry, looked up): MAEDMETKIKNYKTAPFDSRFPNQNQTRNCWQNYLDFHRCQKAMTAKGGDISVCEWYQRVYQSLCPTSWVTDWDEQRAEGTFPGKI
Sequence of UniProt P09497 (P09497 whole entry, looked up): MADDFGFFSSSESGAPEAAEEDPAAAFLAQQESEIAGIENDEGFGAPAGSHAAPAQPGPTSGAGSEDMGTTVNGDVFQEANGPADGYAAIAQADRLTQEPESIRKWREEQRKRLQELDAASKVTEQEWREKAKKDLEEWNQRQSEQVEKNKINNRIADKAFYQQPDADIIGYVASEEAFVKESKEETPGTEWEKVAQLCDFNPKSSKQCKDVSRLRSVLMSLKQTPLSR
Sequence of UniProt Q8N4Q1 (Q8N4Q1 whole entry, looked up): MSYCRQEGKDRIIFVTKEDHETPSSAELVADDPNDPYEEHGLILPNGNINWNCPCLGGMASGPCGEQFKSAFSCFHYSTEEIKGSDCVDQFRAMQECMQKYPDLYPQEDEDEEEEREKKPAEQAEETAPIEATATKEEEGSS

Compound in this test: CC1=C2C(=CC=C1)N=C(N(C2=O)C3=CC=CC=C3C)CN4C=NC5=C(N=CN=C54)N
In words: log2 fold change, soluble protein after heating vs DMSO (PISA); higher = thermal stabilisation; K562 cells, 10 uM, 30 min; active = over 0.2 and 3.5 SD of the protein, either way, in both replicates (recomputed). Put shortly:
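Thermal stability values are relative to control samples and come from duplicates. They are expressed as log2 fold changes. For measurement, K562 cells (2×10^6 cells/mL) received 10 μM compound for 30 min, and aliquots were heated for 3 min over 48°C-58°C, pooled, and extracted at 4°C in PBS with 0.5% NP-40. Soluble protein, the supernatant after 21,000xg for 90 min, was quantified by TMTpro 16plex LC-MS/MS with equalised channel sums.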
As for CLCN3 isoform 2 (UniProt P51790), the log2 fold change was -0.014.

For the target CSTF3 (UniProt Q12996), the log2 fold change was -0.007. Consider CAMK2G isoform 6 (UniProt Q13555), for which the log2 fold change is 0.044.

As to C19orf53 (UniProt Q9UNZ5), the log2 fold change was -0.266.

Consider CLASP2 isoform 3 (UniProt O75122), for which the log2 fold change was 0.091. Under CCNC (UniProt P24863) stands 0.01; under CELF2 isoform 3 (UniProt O95319), 0.013. As for CDK8 (UniProt P49336), the log2 fold change was 0.018.

Consider CDK17 isoform 2 (UniProt Q00537), for which the log2 fold change was -0.049. Under CAVIN1 (UniProt Q6NZI2) stands -0.103; under CCDC57 (UniProt Q2TAC2), 0.047; under CDC25B isoform 4 (UniProt P30305), 0.101. Under CDC37L1 (UniProt Q7L3B6) stands 0.087; under CDK4 (UniProt P11802), 0.119; under CHST11 (UniProt Q9NPF2), 0.055. As for CLTB (UniProt P09497), the log2 fold change is -0.016. The same measure for CNDP2 (UniProt Q96KP4): 0.023; for CDC26 (UniProt Q8NHZ8): -0.346.

CCDC9 (UniProt Q9Y3X0): the log2 fold change is -0.118.

CDKN1B (UniProt P46527): the log2 fold change is -0.036. The same measure for CNN2 (UniProt Q99439): 0.039; for CASP2 (UniProt P42575): 0.027; for CLPTM1L (UniProt Q96KA5): 0.024. Take CNTN4 (UniProt Q8IWV2): the log2 fold change was 0.103. Under CIT isoform 4 (UniProt O14578) stands 0.001; under CIR1 (UniProt Q86X95), -0.241.

With COX6B1 (UniProt P14854), the log2 fold change is 0.003. Under COQ9 (UniProt O75208) stands 0.053.

In the case of CLINT1 (UniProt Q14677), the log2 fold change was -0.005. The same measure for CASP3 (UniProt P42574): -0.005; for CHCHD4 isoform 2 (UniProt Q8N4Q1): -0.006; for CHD3 isoform 3 (UniProt Q12873): 0.069. In the case of CHMP4C (UniProt Q96CF2), the log2 fold change is 0.045.
